Many of the other results were omitted from the sample, so hits are more common in it than they were.
PglD inh: C. jejuni PglD acetyltransferase inhibitors, primary screen, biochemical, DTNB colorimetric, single point; purified PglD enzyme, DTNB colorimetric CoA detection; inhibition, % at 12.5 µM; hit rate 0.098% among 360,000; UDP-N-acetylbacillosamine N-acetyltransferase PglD (Campylobacter jejuni); in the data active = inhibition above about 16%, passing the limit was not always enough
PDI turbidity: inhibitors of human PDI, primary screen, biochemical, turbidity, single point, plate reader | Protein disulfide-isomerase (Homo sapiens), P07237 | PDI insulin aggregation turbidity, A650, 90 min | inhibition, % at 10 µM | hit rate 0.052% among 350,000 | AID 588391, 2011;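 active = mean inhibition across replicates of 30% or more, whatever share of single replicates reach that level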
ALR H2O2 inh: inhibitors of human ALR sulfhydryl oxidase, primary screen, biochemical, H2O2 detection, HRP-luminol luminescence, single point. purified ALR, DTT oxidation. inhibition, % (test concentration not listed). hit rate 3.8% among 290,000. AID 485317, 2010;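 active = mean replicate inhibition above about 79%, with every replicate also reaching it, limit read from the data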
ARNT-TACC3 inh: disruptors of ARNT/TACC3 protein interaction, primary screen, biochemical, AlphaScreen, single concentration. hit rate 0.66% among 390,000. AID 623870, 2012. inhibition, % at 9.99 µM. AlphaScreen His-ARNT PAS-B/GST-TACC3 binding, luminescence; TACC3 fragment carries E629A point mutation. Transforming acidic coiled-coil-containing protein 3 (Homo sapiens), Q9Y6A5;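 active = mean inhibition of replicates at least 50% and at least half of replicates each reaching 50%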;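 note: 0% = complete ARNT plus TACC3 wells and 100% = ARNT alone without TACC3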
CendR NRP1 mod: modulators of CendR peptide binding to NRP-1, primary screen, biochemical, fluorescence polarization, uHTS; hit rate 0.85% among 360,000; inhibition, % at 25 µM; Neuropilin-1 (Homo sapiens), O14786; FAM-RPARPAR peptide binding to NRP-1; AID 602438, 2012;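 active = inhibition or corrected inhibition above about 18%, plus a signal ratio from 0.5 to 1.5, limit read from the data, passing the limit was not always enough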
ERp5 inh: inhibitors of ERp5-driven insulin aggregation, primary screen, biochemical, turbidity, absorbance 650 nm, single point; Protein disulfide-isomerase A6 (Homo sapiens), Q15084; 90 min; inhibition, % at 9.99 µM; hit rate 0.05% among 350,000;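 active = mean replicate inhibition above about 25%, with every replicate also reaching it, limit read from the data, passing the limit was not always enough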
Target sequence (Q15084 whole entry, looked up): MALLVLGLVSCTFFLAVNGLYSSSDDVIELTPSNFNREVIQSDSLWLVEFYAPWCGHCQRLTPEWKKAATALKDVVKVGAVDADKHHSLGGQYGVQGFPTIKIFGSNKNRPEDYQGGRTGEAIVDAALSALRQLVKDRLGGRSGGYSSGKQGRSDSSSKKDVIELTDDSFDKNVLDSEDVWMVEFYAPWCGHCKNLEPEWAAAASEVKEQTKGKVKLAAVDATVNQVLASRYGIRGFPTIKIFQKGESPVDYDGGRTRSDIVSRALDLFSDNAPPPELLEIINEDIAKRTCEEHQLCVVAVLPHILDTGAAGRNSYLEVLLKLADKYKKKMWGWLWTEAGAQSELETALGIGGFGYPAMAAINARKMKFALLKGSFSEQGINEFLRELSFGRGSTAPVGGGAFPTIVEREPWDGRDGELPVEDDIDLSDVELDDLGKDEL
Starred values were filed as active, the others as inactive; x = no result shown.

SMILES	PglD inh	PDI turbidity	ALR H2O2 inh	ARNT-TACC3 inh	CendR NRP1 mod	ERp5 inh
Cc1[nH][nH]c(=O)c1C(c1ccc(-c2cccc(Cl)c2)o1)c1c(C)[nH][nH]c1=O	0	-1	1	50*	-2	x
COCc1cc(C)nc(OCC(=O)N/N=C/c2cccc(OC)c2)c1C#N	-5	-3	1	-2	18	x
C[C@H]1CN([C@@H](C)CO)C(=O)c2cc(C#CC3CCCCC3)cnc2O[C@H]1CN(C)C(=O)Cc1ccccn1	-3	x	x	1	x	1
Cc1ccc(S(=O)(=O)Nc2cccc3c2O[C@H](CN(C)Cc2ccc(C(F)(F)F)cc2)[C@@H](C)CN([C@@H](C)CO)C3=O)cc1	1	x	x	-1	x	2
Cc1ccc(NC(=S)NCCCN2CCOCC2)cc1C	x	5	98*	-6	-1	-2
CC1CCN(C(=O)CSCC(=O)Nc2nc(-c3cccs3)cs2)CC1	0	x	98*	5	5	3
Nc1cc(C(F)(F)F)ccc1Nc1ccccc1	2	-5	98*	0	-6	x
C[C@H]1CCCCO[C@H](CN(C)Cc2ccc(C(=O)O)cc2)[C@@H](C)CN([C@@H](C)CO)C(=O)c2cc(NC(=O)CCC(F)(F)F)ccc2O1	0	x	x	-13	x	3
Cn1c(=O)c2cc(S(=O)(=O)NCCC(=O)NCCc3ccc(Cl)cc3)ccc2n(C)c1=O	3	-3	98*	x	9	x
O=C(NCC[C@H]1CC[C@@H](NC(=O)C2CCCCC2)[C@@H](CO)O1)c1cc(Cl)cc(Cl)c1	1	x	x	x	x	1
CN(C)c1ccc(NC(=O)c2cccc(N3C(=O)C4C5C=CC(C5)C4C3=O)c2)cc1 (centres undefined)	5	2	99*	-12	-1	x
NC(=O)[C@H]1[C@@H]2C(=O)O[C@@H](c3ccccc3)[C@@H](c3ccccc3)N2[C@@H](c2ccccc2OCCO)[C@]12C(=O)Nc1ccc(C#CC3(O)CCCCCC3)cc12	3	x	x	5	x	-4
Cc1oc(-c2ccccc2F)nc1CS(=O)(=O)CC(=O)NC(C)CCc1ccccc1 (centres undefined)	2	-6	-8	-5	-6	-15
O=C(COC(=O)C1=COCCO1)Nc1ccc(OC(F)F)cc1	x	5	-7	-3	27*	-12
CCC(CC)c1nnc(NC(=O)c2cccc(S(=O)(=O)N3CCOCC3)c2)s1	-2	4	0	6	26*	6
C[C@@H](NC(=O)C[C@H]1CC[C@H](NC(=O)Cc2ccccn2)[C@@H](CO)O1)c1ccccc1	-1	x	x	1	x	-3
COc1ccc(S(=O)(=O)Nc2cccc3c2O[C@H](CN(C)C(=O)Nc2ccc(F)cc2)[C@H](C)CN([C@H](C)CO)C3=O)cc1	14	x	x	-2	x	0
N#C/C(=C\c1ccccc1C(F)(F)F)C(=O)Nc1ccccc1	x	-70	90*	x	-4	-10
O=C(CSCCc1ccccn1)Nc1ccc(Br)cn1	x	0	99*	-8	-10	x
NC(=O)c1oc2ccccc2c1NC(=O)C1CCCCC1	-2	0	96*	-3	0	4
Cn1nnc2c[n+](CC(=O)c3ccc(Cl)cc3)cc(Br)c21	-2	4	91*	x	-12	-16
NC(=O)C1CCN(c2nc(-c3ccc(F)cc3)cs2)CC1	2	-1	2	-13	11	8
COC(=O)c1ccc(-c2ccco2)n1Cc1cccc(C)c1	-4	0	51	11	-8	x
COc1cc2c(cc1OC)-c1cc(Nc3ccc(N(C)C)cc3)nc(=O)n1CC2	x	-5	99*	45*	-6	3
Cc1cc(=O)n(-c2ccc(C(=O)O)cc2)[nH]1	1	4	-48	50*	-16	8
SMILES	PglD inh	PDI turbidity	ALR H2O2 inh	ARNT-TACC3 inh	CendR NRP1 mod	ERp5 inh
CCNC(=O)[C@H]1[C@H](CO)[C@H]2Cn3c(ccc(-c4ccncc4)c3=O)[C@@H]1N2CC1CC1	-1	x	x	2	x	-3
O=C(CSc1nc2ccccc2s1)N1CCCCC1	-3	6	99*	3	2	0
O=C(Nc1nnc(-c2ccco2)o1)c1ccc2ccccc2c1	x	-24	-3	-1	8	x
O=C(c1cnn(C(=O)c2cccc(S(=O)(=O)N3CCOCC3)c2)c1)c1ccccc1O	x	2	90*	-13	-31	-1
OC(CNCc1ccccc1)c1ccccc1 (centres undefined)	-2	-1	0	1	0	x
CCCN1C(=O)S/C(=C\c2ccc(N3CCOCC3)o2)C1=O	x	-5	86*	0	132	-4
Cc1cc(C(=O)N/N=C/c2ccco2)c2ccccc2n1	x	-1	-5	1	-4	3
O=S(=O)(CC=CCS(=O)(=O)c1ccccc1)c1ccccc1	x	-16	x	-7	6	-6
N#CCCN(Cc1ccccc1)C(=S)NC(=O)c1ccccc1	11	-13	98*	12	-16	x
O=C(c1c[nH]c2ccccc2c1=O)N1CCCCCC1	x	6	-5	1	-6	1
O=C1CSCN1c1cc(Cl)ccc1Cl	x	-5	42	x	-11	6
CCC(=O)N1CCC2(CC1)CN(C(=O)c1cnccn1)[C@@H](CO)c1c2c2ccc(OC)cc2n1C	x	x	x	x	x	-3
O=C(O)C[C@H]1C[C@@H]2c3cc(NC(=O)Nc4ccc(F)cc4)ccc3O[C@@H]2[C@H](CO)O1	0	x	x	-3	x	-8
CC(C)C#Cc1ccc2c(c1)O[C@H](CN(C)S(=O)(=O)c1cn(C)cn1)[C@@H](C)CN([C@@H](C)CO)S2(=O)=O	0	x	x	1	x	1
CCn1c(SCC(=O)N/N=C/c2cc(OC)c(OC)c(OC)c2)nc2ccccc21	x	1	4	2	6	-1
COc1cccc(-c2nc(CS(=O)CC(=O)NCc3ccccc3)c(C)o2)c1 (centres undefined)	1	x	100*	-16	8	0
COc1ccc(C=CC(O)CCN2CCC3CCC(C3)C2)cc1 (centres undefined)	0	-3	x	-11	24*	1
C[C@@H]1CN([C@H](C)CO)C(=O)Cc2cc(N(C)C)ccc2O[C@H]1CN(C)Cc1ccncc1	2	x	x	-1	x	-1
Cc1ccc(NC(=O)CN(C)CC(=O)Nc2ccc3c(c2)OCO3)cc1	-4	8	x	x	22*	2
C=CCNC(=O)c1onc(CSc2cc(C)cc(C)c2)c1C(=O)O	0	10	1	x	4	5
COc1ccccc1S(=O)(=O)N[C@H]1CC[C@H](CCNC(=O)C2CCC2)O[C@@H]1CO	-3	x	x	-1	x	-12
Cc1cc(C(F)(F)F)nn1Cc1n[nH]c(=S)n1Cc1ccccc1	5	-1	82*	-6	-13	x

Screening data deposited in PubChem by several laboratories.
